HT1080NT lethal: kills 2HG-producing HT-1080-NT fibrosarcoma cells | actives 1.6% (n = 360,000) | Potency, µM (titrated, usually from 46.1 µM), actives largely listed as cytotoxic | HT-1080-NT fibrosarcoma viability, CellTiter-Glo ATP luminescence, 48 h;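 note: NT is the 2HG producing partner of a matched IDH1 knockdown line; nearly all actives have a fitted effect of over 55% in size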
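HT-1080-NT; 750 cells/well; 5% FBS RPMI; 48 h compound, 37 degrees C; CellTiter-Glo luminescence; curve fitting and curve-class assignment.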
KB-V1 MDR tox: kills drug-selected multidrug resistant KB-V1 cells; KB-V1 MDR cells viability, CellTiter-Glo, 72 h; Potency, µM (titrated, usually from 46.1 µM), most hits filed as cytotoxic; actives 3.4% (n = 400,000); AID 1347076; note: nearly all actives have a fitted effect of over 60% in size
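In this primary screen, KB-V1 cells overexpressing P-gp are incubated with library compounds (lowest to highest concentration) for 72 h at 37 degrees C before a luminescent ATP viability read.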
KB-3-1 cytotox: KB-3-1 parental cell cytotoxicity | KB-3-1 viability, CellTiter-Glo ATP luminescence, 72 h | Potency, µM (highest dose often 46.1 µM), most hits filed as cytotoxic | actives 1.4% (n = 400,000) | AID 1347075; note: nearly all actives have a fitted effect of over 60% in size
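KB-3-1 parental drug-naive adenocarcinoma cells in DMEM/10% FBS, incubated 72 h at 37 C with pin-transferred compounds across a concentration series. Viability by CellTiter-Glo luminescence; concentration-response curves fitted after normalization.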
HT1080 IDH1KD tx: HT-1080 IDH1 knockdown cell toxicity (counter line); HT-1080 IDH1 knockdown viability, ATP luminescence, 48 h; actives 2% (n = 360,000); Potency, µM (series often up to 46.1 µM), most hits filed as cytotoxic
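Assay cells: HT-1080 with IDH1 knockdown, 750 per well, RPMI/5% FBS. Exposure: 48 h at 37 °C following 2 h pre-incubation. Read: CellTiter-Glo luminescence; fitted concentration-response, curve class assigned.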
SW480 rereplic: DNA re-replication induction in SW480 cells | SW480 DNA re-replication, Hoechst DNA content imaging, 48 h | Potency, µM (titrated, usually from 46.1 µM), usual class: activators | actives 1.8% (n = 340,000) | AID 624297; note: nearly all actives have a fitted effect of over 55% in size
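SW480 cells exposed to compounds for 48 hr at 37 C, 5% CO2, then Hoechst-stained 40 min. Nuclear DNA content imaged by fluorescence scanning (405 nm excitation, 500-530 nm emission); re-replication scored as increased high-intensity nuclei.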
MCF10A rereplic: DNA re-replication induction in MCF 10a cells; MCF 10A DNA re-replication, Hoechst nuclear intensity, 48 h; actives 2.9% (n = 350,000); Potency, µM (top dose mostly 46.1 µM), hits mostly activators; note: nearly all actives have a fitted effect of over 50% in size
Numbers stand for hits; ! = not confirmed by another sample. The list is not random: actives were taken first. Their share in the collection is about 7.9%. Calls come from the whole dose curve; as a rule, active = well fitted curve in the direction sought with a large enough effect; inconclusive = small, poorly fitted or top-dose-only effect, or another doubt; inactive = no such curve, though single readings can be large; an effect the other way counts as inactive or inconclusive.

Cc1cccc(Nc2nc(NC(C)C)nc(Oc3ccc(=O)n(C)n3)n2)c1 was read as HT1080NT lethal inactive, KB-V1 MDR tox 8.2µM, KB-3-1 cytotox inactive, HT1080 IDH1KD tx inactive, SW480 rereplic inactive and MCF10A rereplic inactive.
For CCCC(=O)OCCNc1cc(Sc2nc3ccccc3[nH]2)c2nonc2c1[N+](=O)[O-] the results were HT1080NT lethal 21µM, KB-V1 MDR tox inactive, KB-3-1 cytotox inconclusive, HT1080 IDH1KD tx inconclusive, SW480 rereplic inconclusive and MCF10A rereplic inconclusive.
For COc1ccc(CNC(=O)c2cnc3sc(N4CCC(C)CC4)nn3c2=O)c(OC)c1 the results were KB-V1 MDR tox inactive and KB-3-1 cytotox inactive.
For CC(=O)N1CCC(N(Cc2ccco2)C(=O)Nc2ccc(Br)cc2F)CC1 the results were KB-V1 MDR tox inactive and KB-3-1 cytotox inactive.
For COC(=O)c1sc(NC(=O)c2cc3nc(-c4ccc(Br)cc4)cc(C(F)(F)F)n3n2)c(C(=O)OC)c1C the results were KB-V1 MDR tox inactive and KB-3-1 cytotox inactive.
O=C(NCCN1CCC(n2c(=O)[nH]c3ccccc32)CC1)c1ccc(OC(F)(F)F)cc1 was read as HT1080NT lethal inconclusive, KB-V1 MDR tox inactive, KB-3-1 cytotox inactive and HT1080 IDH1KD tx inconclusive.
CCc1nc2sc(C(C)=O)c(N)c2c2c1CCCC2 was read as HT1080NT lethal inactive, KB-V1 MDR tox inconclusive, KB-3-1 cytotox inactive, HT1080 IDH1KD tx inactive, SW480 rereplic 15µM and MCF10A rereplic 2.9µM.
Screening COc1ccc(NC(=O)c2cc3n(n2)C(C(F)(F)F)CC(c2ccc4c(c2)OCO4)N3)cc1OC (centres undefined) returned HT1080NT lethal inactive, KB-V1 MDR tox 16.4µM, KB-3-1 cytotox inactive, HT1080 IDH1KD tx inconclusive, SW480 rereplic inconclusive and MCF10A rereplic inactive.
Screening CC(=O)Nc1ccc(SCC(=O)c2cc(C)n(-c3ccccc3F)c2C)cc1 returned HT1080NT lethal inactive, KB-V1 MDR tox inconclusive, KB-3-1 cytotox inconclusive, HT1080 IDH1KD tx inactive, SW480 rereplic inactive and MCF10A rereplic 23µM.
O=C(Cn1c(-c2cccs2)cc2ccccc21)N1CCN(c2ccc(Cl)cc2)CC1 was read as KB-V1 MDR tox inactive and KB-3-1 cytotox inactive.
Screening O=S(=O)(Nc1cccc2ccccc12)N1CCCC1 returned HT1080NT lethal inactive, KB-V1 MDR tox inconclusive, KB-3-1 cytotox inactive, HT1080 IDH1KD tx inactive, SW480 rereplic inactive and MCF10A rereplic 8.2µM.
Screening CCOC(=O)C1=C(N)n2c(s/c(=C\c3cccnc3)c2=O)=C(C#N)C1c1cccnc1 (centres undefined) returned HT1080NT lethal inactive, KB-V1 MDR tox inactive, KB-3-1 cytotox inactive, HT1080 IDH1KD tx inactive, SW480 rereplic inactive and MCF10A rereplic inactive.
For O=C(O)C1(Nc2ccccc2Cl)CCCC1 the results were HT1080NT lethal inactive, KB-V1 MDR tox inactive, KB-3-1 cytotox inactive, HT1080 IDH1KD tx inactive, SW480 rereplic inactive and MCF10A rereplic inactive.
`C[C@@]12C(=O)Nc3ccc(Cl)cc3C(=O)N1[C@H]1c3ccccc3OC[C@@H]1[C@@H]2c1ccccc1` gave HT1080NT lethal inactive, KB-V1 MDR tox inactive, KB-3-1 cytotox inconclusive, HT1080 IDH1KD tx inactive, SW480 rereplic inactive and MCF10A rereplic inconclusive.
Screening C#Cc1cccc(Nc2nc(NC(C)C)nc3ccsc23)c1 returned HT1080NT lethal inconclusive, KB-V1 MDR tox inconclusive, KB-3-1 cytotox inactive and HT1080 IDH1KD tx 20.6µM.
For N#CC(CC(=O)c1ccc(Cl)cc1)c1ccccc1 (centres undefined) the results were HT1080NT lethal inactive, KB-V1 MDR tox 16µM, KB-3-1 cytotox inactive, HT1080 IDH1KD tx inactive, SW480 rereplic inactive and MCF10A rereplic inactive.
COC(=O)C1Cc2ccccc2CN1C(=O)CCl (centres undefined) was read as HT1080NT lethal 8.2µM, KB-V1 MDR tox inconclusive, KB-3-1 cytotox inconclusive, HT1080 IDH1KD tx 15µM, SW480 rereplic inconclusive and MCF10A rereplic inconclusive.
For CCN(CC)Cc1c(O)c(Cl)cc2c(C)c(C)c(=O)oc12 the results were HT1080NT lethal inactive, KB-V1 MDR tox inactive, KB-3-1 cytotox inactive, HT1080 IDH1KD tx inactive, SW480 rereplic inactive and MCF10A rereplic inconclusive.
`CCc1nnc(NC(=O)COc2ccc3ccccc3c2)s1` gave HT1080NT lethal inactive, KB-V1 MDR tox inactive, KB-3-1 cytotox inactive, HT1080 IDH1KD tx inactive, SW480 rereplic inactive and MCF10A rereplic inactive.
Screening CC(NC(=O)c1cccnc1)C(=O)N1CCCCC1 (centres undefined) returned HT1080NT lethal inactive, KB-V1 MDR tox inactive, KB-3-1 cytotox inactive, HT1080 IDH1KD tx inactive, SW480 rereplic inactive and MCF10A rereplic inactive.
COc1ccccc1C(=O)OCc1cc(=O)n2nc(C3CCCCC3)sc2n1 was read as KB-V1 MDR tox inactive and KB-3-1 cytotox inactive.
Screening CCN1CCN(c2ccc(S(=O)(=O)N3CCCCC3)cc2NC(=O)COc2ccc(F)cc2Cl)CC1 returned HT1080NT lethal 21µM, KB-V1 MDR tox inactive, KB-3-1 cytotox inconclusive, HT1080 IDH1KD tx 18µM, SW480 rereplic inactive and MCF10A rereplic inactive.
Cc1nnc(SCC(=O)N2c3ccccc3C(C)(c3ccccc3)CC2(C)C)s1 (centres undefined) was read as HT1080NT lethal inactive, KB-V1 MDR tox 8.2µM, KB-3-1 cytotox 16µM, HT1080 IDH1KD tx inactive, SW480 rereplic inactive and MCF10A rereplic inconclusive.
For O=C(NCc1noc2ccccc12)N1CCN(c2ccccc2)CC1 the results were KB-V1 MDR tox inactive and KB-3-1 cytotox inactive.
Screening N/N=C/C(=N\Nc1ccc(Cl)cc1)C(=O)c1ccncc1 returned HT1080NT lethal inconclusive, KB-V1 MDR tox inactive, KB-3-1 cytotox inactive, HT1080 IDH1KD tx inconclusive, SW480 rereplic 10.3µM and MCF10A rereplic inactive.
O=C(O)c1ccc(NC2(C(=O)O)CCCC2)cc1 was read as HT1080NT lethal inactive, KB-V1 MDR tox inactive, KB-3-1 cytotox inactive, HT1080 IDH1KD tx inactive, SW480 rereplic inactive and MCF10A rereplic inactive.
`Clc1ccc(-n2nnnc2-c2cnc3ccccc3c2-c2ccccc2)cc1` gave HT1080NT lethal inconclusive, KB-V1 MDR tox 16µM, KB-3-1 cytotox inactive, HT1080 IDH1KD tx inconclusive, SW480 rereplic inactive and MCF10A rereplic inactive.
For Cc1ccc(C(=O)c2oc3ccccc3c2NC(=O)c2cc(-c3ccccc3)on2)cc1F the results were KB-V1 MDR tox inactive and KB-3-1 cytotox inactive.
`Cc1cc(C)c(NC(=O)CSc2nnc(Cc3cccn3C)n2-c2ccc(F)cc2)c(C)c1` gave HT1080NT lethal inactive, KB-V1 MDR tox 23µM, KB-3-1 cytotox inactive, HT1080 IDH1KD tx inactive, SW480 rereplic inactive and MCF10A rereplic inactive.

Screening results from PubChem BioAssay.
